ChEMBL document CHEMBL1961873, “Compounds: GSK PKIS; Assays: Nanosyn kinase panel” (2012)

How the values were obtained:
[1] = tested on: Proto-oncogene tyrosine-protein kinase receptor Ret (Homo sapiens), P07949 [Y791F]; details: at 1 µM
[2] = target: Macrophage-stimulating protein receptor (Homo sapiens) (UniProt Q04912); details: at 0.1 µM
[3] = target: Macrophage-stimulating protein receptor (Homo sapiens) (UniProt Q04912); details: at 1 µM
[4] = target: Proto-oncogene tyrosine-protein kinase ROS (Homo sapiens) (UniProt P08922); details: at 0.1 µM
[5] = target: Proto-oncogene tyrosine-protein kinase ROS (Homo sapiens) (UniProt P08922); details: at 1 µM
[6] = target: Proto-oncogene tyrosine-protein kinase Src (Homo sapiens) (UniProt P12931); details: at 0.1 µM
[7] = target: Proto-oncogene tyrosine-protein kinase Src (Homo sapiens) (UniProt P12931); details: at 1 µM
[8] = target: Tyrosine-protein kinase Srms (Homo sapiens) (UniProt Q9H3Y6); details: at 0.1 µM
[9] = target: Tyrosine-protein kinase Srms (Homo sapiens) (UniProt Q9H3Y6); details: at 1 µM
[10] = target: Tyrosine-protein kinase SYK (Homo sapiens) (UniProt P43405); details: at 0.1 µM
[11] = target: Tyrosine-protein kinase SYK (Homo sapiens) (UniProt P43405); details: at 1 µM
[12] = target: T1, Tyrosine-protein kinase Tec (Homo sapiens) (UniProt P42680); details: at 0.1 µM
T1 sequence (whole entry): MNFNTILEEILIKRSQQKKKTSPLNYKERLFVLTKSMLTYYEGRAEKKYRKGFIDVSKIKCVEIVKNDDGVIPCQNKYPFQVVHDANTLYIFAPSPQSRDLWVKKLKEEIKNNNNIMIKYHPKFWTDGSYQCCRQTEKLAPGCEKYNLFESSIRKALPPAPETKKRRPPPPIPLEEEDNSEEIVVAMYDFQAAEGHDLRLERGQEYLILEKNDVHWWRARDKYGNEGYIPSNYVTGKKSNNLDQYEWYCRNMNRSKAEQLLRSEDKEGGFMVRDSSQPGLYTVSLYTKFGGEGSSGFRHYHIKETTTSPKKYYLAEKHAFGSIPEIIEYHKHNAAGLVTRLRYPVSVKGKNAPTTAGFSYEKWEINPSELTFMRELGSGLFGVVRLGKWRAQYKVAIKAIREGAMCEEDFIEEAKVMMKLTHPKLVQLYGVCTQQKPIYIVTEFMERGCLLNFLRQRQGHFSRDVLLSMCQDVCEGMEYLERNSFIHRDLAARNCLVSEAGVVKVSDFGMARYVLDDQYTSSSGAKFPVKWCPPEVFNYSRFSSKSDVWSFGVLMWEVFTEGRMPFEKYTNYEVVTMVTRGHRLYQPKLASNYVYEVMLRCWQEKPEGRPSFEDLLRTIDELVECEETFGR

[13] = target: T1, Tyrosine-protein kinase Tec (Homo sapiens); details: at 1 µM
[14] = target: Angiopoietin-1 receptor (Homo sapiens) (UniProt Q02763); details: at 0.1 µM
[15] = target: Angiopoietin-1 receptor (Homo sapiens) (UniProt Q02763); details: at 1 µM
[16] = target: T2, Non-receptor tyrosine-protein kinase TNK1 (Homo sapiens) (UniProt Q13470); details: at 0.1 µM
T2 sequence (whole entry): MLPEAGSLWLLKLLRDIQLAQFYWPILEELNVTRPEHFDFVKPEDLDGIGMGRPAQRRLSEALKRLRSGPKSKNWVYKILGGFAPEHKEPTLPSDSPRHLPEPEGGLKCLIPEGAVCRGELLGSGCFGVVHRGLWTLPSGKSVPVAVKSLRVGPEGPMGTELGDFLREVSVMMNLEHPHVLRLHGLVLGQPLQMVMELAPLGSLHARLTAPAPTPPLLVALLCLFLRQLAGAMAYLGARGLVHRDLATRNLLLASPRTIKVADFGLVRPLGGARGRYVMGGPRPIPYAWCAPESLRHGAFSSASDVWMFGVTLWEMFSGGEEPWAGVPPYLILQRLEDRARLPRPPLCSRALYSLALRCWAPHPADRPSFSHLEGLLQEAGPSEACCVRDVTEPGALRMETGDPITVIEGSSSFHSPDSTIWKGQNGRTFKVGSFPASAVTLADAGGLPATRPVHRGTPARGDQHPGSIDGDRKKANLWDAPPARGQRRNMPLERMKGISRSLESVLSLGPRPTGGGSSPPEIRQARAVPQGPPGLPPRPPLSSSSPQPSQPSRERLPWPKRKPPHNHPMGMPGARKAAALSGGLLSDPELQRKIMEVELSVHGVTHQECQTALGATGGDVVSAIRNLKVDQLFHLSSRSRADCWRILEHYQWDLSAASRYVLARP

[17] = target: T2, Non-receptor tyrosine-protein kinase TNK1 (Homo sapiens); details: at 1 µM
[18] = target: Activated CDC42 kinase 1 (Homo sapiens) (UniProt Q07912); details: at 0.1 µM
[19] = target: Activated CDC42 kinase 1 (Homo sapiens) (UniProt Q07912); details: at 1 µM
[20] = target: High affinity nerve growth factor receptor (Homo sapiens) (UniProt P04629); details: at 0.1 µM;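 further: each value is a mean of replicate percent inhibition readings against TRKA kinase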

Sequence of Angiopoietin-1 receptor (Homo sapiens) (Q02763 whole entry): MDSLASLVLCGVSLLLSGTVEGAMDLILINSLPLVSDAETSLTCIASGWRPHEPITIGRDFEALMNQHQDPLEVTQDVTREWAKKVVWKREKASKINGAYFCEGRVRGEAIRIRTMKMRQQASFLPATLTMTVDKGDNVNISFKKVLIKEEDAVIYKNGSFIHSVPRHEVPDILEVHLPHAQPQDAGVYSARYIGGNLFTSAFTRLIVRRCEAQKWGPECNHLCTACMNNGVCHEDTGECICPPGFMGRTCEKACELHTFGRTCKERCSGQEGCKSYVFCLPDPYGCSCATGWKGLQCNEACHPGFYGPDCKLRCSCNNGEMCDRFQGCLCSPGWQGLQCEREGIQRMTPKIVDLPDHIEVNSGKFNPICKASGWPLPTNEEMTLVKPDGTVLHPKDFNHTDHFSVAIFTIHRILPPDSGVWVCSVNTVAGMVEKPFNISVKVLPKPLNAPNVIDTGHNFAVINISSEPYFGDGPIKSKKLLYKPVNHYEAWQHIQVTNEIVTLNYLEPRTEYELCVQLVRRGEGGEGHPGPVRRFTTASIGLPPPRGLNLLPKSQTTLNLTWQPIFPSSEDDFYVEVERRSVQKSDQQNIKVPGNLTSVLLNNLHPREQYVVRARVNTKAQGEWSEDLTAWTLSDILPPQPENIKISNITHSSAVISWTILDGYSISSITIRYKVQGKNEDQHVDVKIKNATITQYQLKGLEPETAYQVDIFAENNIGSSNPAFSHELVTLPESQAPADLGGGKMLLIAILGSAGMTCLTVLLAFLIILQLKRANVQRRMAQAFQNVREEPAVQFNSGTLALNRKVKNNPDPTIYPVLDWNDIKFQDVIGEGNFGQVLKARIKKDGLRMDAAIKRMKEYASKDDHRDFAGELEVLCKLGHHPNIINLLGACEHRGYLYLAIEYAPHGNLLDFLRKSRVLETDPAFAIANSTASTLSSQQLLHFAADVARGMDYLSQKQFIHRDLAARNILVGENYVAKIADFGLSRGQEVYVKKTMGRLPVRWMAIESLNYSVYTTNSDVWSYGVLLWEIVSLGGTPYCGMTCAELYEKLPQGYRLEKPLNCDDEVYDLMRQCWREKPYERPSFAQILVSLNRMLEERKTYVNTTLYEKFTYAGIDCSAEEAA
Sequence of Macrophage-stimulating protein receptor (Homo sapiens) (Q04912 25-304 limits assumed): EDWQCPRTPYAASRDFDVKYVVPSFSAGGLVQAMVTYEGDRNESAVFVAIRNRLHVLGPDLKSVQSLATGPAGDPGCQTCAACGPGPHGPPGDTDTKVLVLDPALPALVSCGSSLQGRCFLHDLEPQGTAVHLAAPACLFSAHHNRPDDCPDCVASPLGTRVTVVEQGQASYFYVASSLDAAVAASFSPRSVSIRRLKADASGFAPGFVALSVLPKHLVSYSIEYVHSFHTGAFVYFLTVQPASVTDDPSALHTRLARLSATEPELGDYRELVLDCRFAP
Sequence of Macrophage-stimulating protein receptor (Homo sapiens) (Q04912 310-1400 limits assumed): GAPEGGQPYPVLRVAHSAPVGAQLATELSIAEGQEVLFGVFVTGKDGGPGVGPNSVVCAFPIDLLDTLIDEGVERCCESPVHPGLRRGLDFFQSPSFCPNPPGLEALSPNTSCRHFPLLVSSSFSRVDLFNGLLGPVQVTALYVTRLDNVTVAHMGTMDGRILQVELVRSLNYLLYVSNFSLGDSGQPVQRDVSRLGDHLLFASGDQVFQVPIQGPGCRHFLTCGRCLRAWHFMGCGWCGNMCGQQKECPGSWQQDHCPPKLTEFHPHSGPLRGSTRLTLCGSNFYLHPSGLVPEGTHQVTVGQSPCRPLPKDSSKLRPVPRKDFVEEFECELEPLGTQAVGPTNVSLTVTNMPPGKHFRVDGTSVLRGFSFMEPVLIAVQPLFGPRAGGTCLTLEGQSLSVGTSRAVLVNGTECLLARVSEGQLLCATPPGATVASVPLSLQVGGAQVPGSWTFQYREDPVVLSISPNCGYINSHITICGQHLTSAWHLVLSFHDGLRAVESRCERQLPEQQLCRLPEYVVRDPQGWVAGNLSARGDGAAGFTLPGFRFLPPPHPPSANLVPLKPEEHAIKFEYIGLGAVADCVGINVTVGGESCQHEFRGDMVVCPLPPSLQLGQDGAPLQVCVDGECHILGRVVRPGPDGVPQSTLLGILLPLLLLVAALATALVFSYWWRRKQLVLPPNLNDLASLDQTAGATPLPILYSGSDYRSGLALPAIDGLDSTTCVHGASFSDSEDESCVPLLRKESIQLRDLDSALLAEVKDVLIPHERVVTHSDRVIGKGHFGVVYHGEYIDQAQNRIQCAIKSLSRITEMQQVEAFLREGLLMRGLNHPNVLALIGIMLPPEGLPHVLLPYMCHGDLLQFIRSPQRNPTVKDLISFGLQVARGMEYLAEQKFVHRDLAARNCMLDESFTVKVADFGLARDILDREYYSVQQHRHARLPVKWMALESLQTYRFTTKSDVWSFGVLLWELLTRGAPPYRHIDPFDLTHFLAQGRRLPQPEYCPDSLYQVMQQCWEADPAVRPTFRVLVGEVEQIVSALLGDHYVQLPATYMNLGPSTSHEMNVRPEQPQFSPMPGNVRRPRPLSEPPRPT
Sequence of Proto-oncogene tyrosine-protein kinase ROS (Homo sapiens) (P08922 whole entry): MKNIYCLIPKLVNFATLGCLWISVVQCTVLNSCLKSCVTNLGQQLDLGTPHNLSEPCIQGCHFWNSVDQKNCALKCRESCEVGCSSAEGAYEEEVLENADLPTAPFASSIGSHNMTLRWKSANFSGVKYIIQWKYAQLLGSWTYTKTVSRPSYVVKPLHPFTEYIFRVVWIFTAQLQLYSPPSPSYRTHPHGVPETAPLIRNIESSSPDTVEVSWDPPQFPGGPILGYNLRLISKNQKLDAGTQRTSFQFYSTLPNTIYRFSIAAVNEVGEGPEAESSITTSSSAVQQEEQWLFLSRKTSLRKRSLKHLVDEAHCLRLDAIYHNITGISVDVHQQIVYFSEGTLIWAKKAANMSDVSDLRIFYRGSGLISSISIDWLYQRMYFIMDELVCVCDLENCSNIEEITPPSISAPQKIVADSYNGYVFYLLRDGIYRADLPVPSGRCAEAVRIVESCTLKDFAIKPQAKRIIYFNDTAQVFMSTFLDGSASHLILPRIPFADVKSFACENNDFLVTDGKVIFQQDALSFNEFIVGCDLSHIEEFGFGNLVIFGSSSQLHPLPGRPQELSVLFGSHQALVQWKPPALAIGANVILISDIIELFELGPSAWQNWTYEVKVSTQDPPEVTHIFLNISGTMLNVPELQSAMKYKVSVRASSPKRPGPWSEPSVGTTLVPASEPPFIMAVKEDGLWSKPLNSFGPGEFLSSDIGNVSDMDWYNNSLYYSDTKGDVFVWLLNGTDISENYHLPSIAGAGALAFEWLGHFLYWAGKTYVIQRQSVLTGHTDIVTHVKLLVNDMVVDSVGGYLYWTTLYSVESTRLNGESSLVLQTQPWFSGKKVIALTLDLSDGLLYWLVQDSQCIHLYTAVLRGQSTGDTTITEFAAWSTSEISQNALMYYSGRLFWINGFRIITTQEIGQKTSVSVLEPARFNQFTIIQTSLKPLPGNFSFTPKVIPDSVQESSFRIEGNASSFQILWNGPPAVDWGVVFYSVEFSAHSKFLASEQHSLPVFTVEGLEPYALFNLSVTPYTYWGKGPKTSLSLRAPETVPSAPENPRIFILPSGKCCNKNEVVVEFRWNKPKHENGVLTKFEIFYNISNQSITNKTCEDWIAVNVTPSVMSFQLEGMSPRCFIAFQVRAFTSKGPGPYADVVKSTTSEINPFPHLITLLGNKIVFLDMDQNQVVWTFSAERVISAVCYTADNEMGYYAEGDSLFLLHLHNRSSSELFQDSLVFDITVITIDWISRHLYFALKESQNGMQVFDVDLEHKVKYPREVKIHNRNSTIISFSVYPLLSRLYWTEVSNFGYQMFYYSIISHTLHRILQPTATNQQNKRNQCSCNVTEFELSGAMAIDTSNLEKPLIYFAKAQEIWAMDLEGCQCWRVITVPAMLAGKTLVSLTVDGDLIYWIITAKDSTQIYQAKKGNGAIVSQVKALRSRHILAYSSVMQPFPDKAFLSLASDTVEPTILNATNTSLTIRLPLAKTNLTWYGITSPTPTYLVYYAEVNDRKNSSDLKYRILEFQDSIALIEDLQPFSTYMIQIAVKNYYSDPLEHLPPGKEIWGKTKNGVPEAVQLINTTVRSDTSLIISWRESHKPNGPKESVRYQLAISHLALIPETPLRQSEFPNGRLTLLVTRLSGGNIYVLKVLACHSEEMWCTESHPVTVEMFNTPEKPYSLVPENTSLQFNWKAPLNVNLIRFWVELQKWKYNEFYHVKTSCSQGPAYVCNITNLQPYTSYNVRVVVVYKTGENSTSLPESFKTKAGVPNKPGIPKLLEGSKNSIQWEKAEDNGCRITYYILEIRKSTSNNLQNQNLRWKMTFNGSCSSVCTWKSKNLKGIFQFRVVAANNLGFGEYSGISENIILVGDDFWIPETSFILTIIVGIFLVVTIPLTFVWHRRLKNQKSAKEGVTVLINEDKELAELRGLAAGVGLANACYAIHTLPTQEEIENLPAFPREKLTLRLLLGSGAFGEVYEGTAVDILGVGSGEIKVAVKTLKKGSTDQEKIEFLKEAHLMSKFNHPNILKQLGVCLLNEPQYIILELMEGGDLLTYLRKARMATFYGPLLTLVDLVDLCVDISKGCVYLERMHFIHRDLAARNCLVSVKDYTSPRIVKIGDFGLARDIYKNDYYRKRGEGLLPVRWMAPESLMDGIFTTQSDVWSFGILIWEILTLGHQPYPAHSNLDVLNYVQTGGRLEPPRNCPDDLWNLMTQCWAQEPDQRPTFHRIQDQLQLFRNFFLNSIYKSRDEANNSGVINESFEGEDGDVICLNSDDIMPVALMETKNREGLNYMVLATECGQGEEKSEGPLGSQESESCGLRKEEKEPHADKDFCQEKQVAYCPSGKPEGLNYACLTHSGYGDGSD

SMILES | inhibition [1] | inhibition [2] | inhibition [3] | inhibition [4] | inhibition [5] | inhibition [6] | inhibition [7] | inhibition [8] | inhibition [9] | inhibition [10] | inhibition [11] | inhibition [12] | inhibition [13] | inhibition [14] | inhibition [15] | inhibition [16] | inhibition [17] | inhibition [18] | inhibition [19] | inhibition [20]
CCn1c(-c2nonc2N)nc2c(N3CCCC3)nccc21 | 2.26% | 1.7% | 0.95% | 4.19% | 4.49% | -2.23% | -2.52% | 0.27% | 0.26% | -1.66% | 2.9% | -1.85% | -3.76% | 0.7% | 0.05% | -3.68% | -3.3% | -0.78% | -0.6% | 1.23%
CN1CCC(C(=O)Nc2n[nH]c3nnc(-c4ccccc4)cc23)CC1 | 10% | -1.52% | 14.1% | 5.55% | 9.8% | 9.17% | 8.13% | -0.14% | -5.75% | -4.25% | -1.15% | 3.47% | 4.52% | 2.55% | 7% | 2.98% | 7.95% | 1.4% | 1.85% | 0.43%
CC1=C(C(=O)Nc2ccc3[nH]ncc3c2)C(c2ccc(Cl)c(Cl)c2)CC(=O)N1 (stereo not given) | 25.4% | 3.91% | 15% | 2.14% | 8.67% | 17.4% | 24.9% | 1.99% | -3.08% | -3.45% | 1.43% | 2.26% | 6.35% | 2.31% | 4.81% | -0.39% | 9.22% | 0.3% | 1.41% | 2.44%
NS(=O)(=O)c1cccc(-c2ccc3c(NC(=O)C4CC4)n[nH]c3c2)c1 | -2.02% | 6.3% | 3.46% | 3.46% | 5% | -4.15% | -1.21% | -0.76% | -1.91% | -1.3% | 0.39% | -1.67% | -2.6% | 1.65% | 3.55% | -2.18% | 2.91% | -0.31% | 0.27% | 0.7%
COC(=O)Nc1nc2cc(Oc3cccc(NC(=O)Nc4cc(C(F)(F)F)ccc4F)c3)ccc2[nH]1 | 38.9% | 6.28% | -2.46% | 1.83% | 2.46% | 9.23% | 5.13% | 0.35% | -1.15% | 0.17% | -0.22% | 1.48% | 2.64% | 1.09% | 5.44% | -0.45% | -3.58% | -0.5% | -1.08% | -2.72%
CC1=C(C(=O)Nc2ccc3[nH]ncc3c2)C(c2ccc(F)cc2)NC(=O)N1 (stereo not given) | 42.4% | 4.69% | 21.4% | 7.19% | 29.2% | -8.18% | 4.28% | 0.2% | 2.69% | 0.2% | 1.72% | 2.11% | 2.37% | 0.66% | 3.1% | 4.95% | 31.2% | 0.84% | 3.68% | 0.85%
COc1ccc(-c2coc3ncnc(N)c23)cc1 | 11% | 8.95% | 5.93% | 6.03% | 7.88% | 5.47% | 8.84% | -2.61% | -2.53% | -0.77% | -0.96% | 3.6% | 5.59% | 2.58% | 7.38% | 0.94% | -4.86% | 0.34% | 1.05% | 1.6%
CS(=O)(=O)CCNCc1ccc(-c2ccc3ncnc(Nc4ccc(OCc5ccccc5)c(Cl)c4)c3c2)o1 | 12.1% | 3.3% | 5.38% | 3.99% | 4.36% | 0.6% | 3.9% | -0.03% | -0.79% | 1.87% | 1.51% | -0.91% | 0.89% | 7.47% | 9.67% | 2.4% | 11.3% | -0.1% | 0.61% | 2.31%
Cc1nn(C)c2cc(N(C)c3ccnc(Nc4cccc(S(N)(=O)=O)c4)n3)ccc12 | 46.8% | 5.47% | 22.4% | 63.2% | 80.2% | 11.1% | 49.5% | 0.83% | 9.11% | -6.41% | -0.53% | 25.8% | 67.9% | 10.6% | 52.5% | 30% | 80.7% | 0.86% | 10.2% | 2.81%
COc1cc2ncn(-c3cc(OCc4ccccc4Cl)c(C(N)=O)s3)c2cc1OC | 60.2% | 0.23% | 13.3% | 9.59% | 29.2% | 20.5% | 20.9% | 2.74% | 7.95% | -2.2% | 1.86% | 1.67% | 7.65% | 3.11% | 26.9% | 16.9% | 63.2% | 0.35% | 7.05% | 0.53%
NC(=O)c1cccc(Nc2nccc(Nc3cccc4[nH]ncc34)n2)c1 | 79.7% | 1.43% | 4.78% | 21.8% | 66% | 86.3% | 94.9% | 8.24% | 41.9% | -5.51% | 25.4% | 17.4% | 62.5% | 9.12% | 47.5% | 6.88% | 58.3% | 5.44% | 47.8% | 0.29%
CCc1cccc(NC(=O)Nc2ccc(Oc3ccc4nc(NC(=O)OC)[nH]c4c3)cc2)c1 | 74.6% | 5.94% | 5.62% | -0.48% | 0.49% | 0.79% | 5.84% | 0.61% | 1.28% | 2.75% | -0.99% | 2.07% | 3.91% | 46.2% | 55.7% | 3.34% | 13.8% | -0.42% | 1.35% | 30.8%
COC(=O)Nc1nc2cc(Oc3ccc(NC(=O)Nc4cccc(C(=O)O)c4)cc3)ccc2[nH]1 | 26.3% | 0.89% | 5.64% | -2.86% | 3.11% | 1.83% | 7.71% | 0.44% | 0.74% | 5.41% | -0.23% | -2.22% | 0.87% | 1.97% | 7.16% | -0.91% | 17.4% | -0.08% | 0.6% | 1.98%
